Measured values: PubChem BioAssay (NCI)
“And” between values parts separate entries of the source, which are not always exact repeats. Equal values may be shown once. About 83,000 compounds went through this panel and 20% of them were active in at least one assay; those are over-represented in the sample as a whole.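 Assay: single dose, 48 h. Readout: percent growth (0 = no net growth; negative = cell death). Active: <10.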 The source made the active and inactive calls.

Tested on: MALME-3M melanoma
Assay: NCI-60 one-dose screen, 48 h (100 = growth as untreated, 0 = no growth, -100 = all killed)
Settings: 10 µM unless noted

SMILES | growth
COc1ccc(Oc2nc(Nc3ccc(N4CCOCC4)cc3)ncc2NC(=O)c2cc(OC)cc(OC)c2)cc1 | 108% (inactive)
COc1cc(F)c(/C=C/c2cc(/C=C/c3cc(OC)c(OC)cc3F)n(-c3cc(F)cc(F)c3)n2)cc1OC | -6.11% (active)
[Cu+].[NH-][C@H]1C[N-]C(=O)[C@H]([C@H]2CCN=C(N)N2)[N-]C(=O)/C(=C\NC(N)=O)[N-]C(=O)[C@H](CNC(=O)C[C@@H](N)CCCN)[N-]C(=O)[C@H](CO)[N-]C1=O | 101% (inactive)
COc1cc(N=Nc2ccc(O)c3ncccc23)c2ncccc2c1 | 35.5% (inactive)
O=S(=O)(O)c1ccc(N=Nc2ccc(N=Nc3cccc4ccccc34)c(S(=O)(=O)O)c2)cc1 | 107% (inactive)
COc1ccc(-c2cc(-c3cccnc3)nc3sc4c(Cl)nnnc4c23)cc1OC | 107% (inactive)
C=C1C(=O)O[C@@H]2[C@H]3[C@H](COC(C)=O)[C@@H](OC(C)=O)C[C@H]3C(=C)[C@@H](O)C[C@@H]12 | 88.9% (inactive)
CCCn1nc(C(=O)N2CCCCC2)c2c1CCC(N1CCC(c3ccncc3)CC1)C2 (stereo not given) | 115% (inactive)
CN1CCN(c2ccc(/C=C/C(=O)c3ccc(O)cc3)cc2)CC1 | 99% (inactive)
CCN(c1cc(-c2ccc(CN3CCC(/C=C/S(=O)(=O)c4ccccc4)CC3)cc2)cc(C(=O)NCc2c(C)cc(C)[nH]c2=O)c1C)C1CCOCC1 | 67% (inactive)
Cc1ccc(-c2nc3nc(-c4ccc(Cl)cc4)nc(N4CCCNCC4)c3o2)cc1 | 91.8% (inactive)

Tested on: MDA-MB-231 breast
Assay: as above
Settings: 10 µM unless noted

SMILES | growth
CCOC(=O)C1=C(C)N=C2SC=C(c3ccc(F)cc3)N2[C@H]1c1cn(-c2ccccc2)nc1-c1ccc(Cl)cc1 | 88.5% (inactive)
CCN(C(=O)N1CCN(c2cc3c(cc2F)c(=O)c(C(=O)O)cn3C2CC2)CC1)c1nc(-c2ccccc2)cs1 | 5.26% (active)
O=C(/C=C/c1ccc(Cl)s1)c1ccc(Cl)s1 | 108% (inactive) and 112% (inactive)
C=CCOc1ccc(/C=C2\SC(=S)N(CCc3ccc(O)cc3)C2=O)cc1 | 90.2% (inactive)
Cc1c(CC(=O)OCCO)cc(-c2ccc(Cl)cc2)n1-c1ccccc1 | 95.4% (inactive)
CC1(C)C(N)=Nc2cc(OCCCN3Cc4ccc(OCCc5cn(CC(=O)N6CCC(CCN7CCCC7)CC6)nn5)cc4C3)c(OCC3CC3)cc21 | 112% (inactive)
O=C1OCC2=C1C(c1cccc(C(F)(F)F)c1)c1cc3c(cc1N2CCO)OCCO3 (stereo not given) | 37.6% (inactive)
N#CC1=C(N)Oc2c(sc3c(Br)cccc23)C1c1ccccn1 (stereo not given) | 59.8% (inactive)
O=C1c2cccc3cccc(c23)C(=O)N1N1C(=O)c2cccc3c(N4CCNCC4)ccc(c23)C1=O | 85.8% (inactive)
O=C(Nc1ccc(F)cc1)c1cc2cc(Nc3nc(-c4ccccc4)nc4ccccc34)ccc2oc1=O | 90.6% (inactive)
O=C1c2cc3c(cc2-c2c1c1ccc(Cl)cc1c(=O)n2CCCn1ccnc1)OCO3 | 46.4% (inactive)
COc1ccc(C/C(C)=C(/c2ccc(OCCN3CCCC3)cc2)c2ccc(OC(=O)NCc3ccccc3)cc2)cc1 | 101% (inactive)
CCCO/N=C/c1ccccn1 | 103% (inactive) and 111% (inactive)
COc1ccc(-c2csc(NC(=O)CN3CCN(CCO)CC3)n2)cc1NS(=O)(=O)c1cccc2c(N(C)C)cccc12 | 71.9% (inactive)
Cc1ccc(-c2nc3nc(-c4ccccc4)nc(N4CCN(S(=O)(=O)c5ccccc5)CC4)c3o2)cc1 | 72.4% (inactive)
CCOc1nc(-c2ccccc2)cc2c(O)c(C(=O)N/N=C/c3ccc(N(C)C)cc3)[nH]c(=O)c12 | 98.8% (inactive)
C/C(=C(\c1ccc(OCCN2CCOCC2)cc1)c1ccc(OC(=O)C2CCCCC2)cc1)c1ccc(Cl)cc1 | 98.8% (inactive)
COc1ccc2c(c1)CC[C@@H]1[C@@H]2CC[C@]2(C)C3C(=CCC4C(=O)N(c5ccccc5)C(=O)C43)C[C@@H]12 (stereo not given in full) | 86.6% (inactive)
CC(=O)c1c(C)nc2ccccc2c1/C=C/c1cccc(C)c1 | 63.5% (inactive)
CCN(CC)CC#CCOC(=O)[C@]1(C)CCC[C@]2(C)c3ccc(C(C)C)cc3CC[C@@H]12 | 101% (inactive)

SMILES | growth
O=C1/C(=C/c2ccc(-c3ccccc3C(F)(F)F)o2)SC(=S)N1CCc1ccc(O)cc1 | 67% (inactive)
COc1ccc(-c2[nH]c3ccccc3c2-c2ccc(OC)cc2)cc1 | 52.6% (inactive)
O=C(CN1C(=O)S/C(=C\C(Cl)=C\c2ccccc2)C1=O)NC1C=CS(=O)(=O)C1 (stereo not given) | 14.3% (inactive)
CCOC(=O)N(O)c1ccc(/C=C/c2ccccc2)cc1 | 67.3% (inactive) and 54% (inactive)
COc1cc(/C=C2/C=C(c3ccc(C(C)(C)C)cc3)N(CCc3ccc(S(N)(=O)=O)cc3)C2=O)cc(OC)c1OC | 60.1% (inactive)
O=[N+]([O-])c1cc(C(F)(F)F)ccc1Sc1ccc(C(F)(F)F)cc1[N+](=O)[O-] | 72.4% (inactive)
O=C(N=Nc1c(O)[nH]c2ccccc12)Nc1ccccc1Cl | 85.1% (inactive)
Nc1n[nH]c2cccc(C#Cc3cccc(NC(=O)c4ccc(N5CCOCC5)c(C(F)(F)F)c4)c3)c12 | -22.3% (active)
COc1ccc(Oc2nc(Nc3ccc(N4CCOCC4)cc3)ncc2NC(=O)c2cc(OC)cc(OC)c2)cc1 | 85.2% (inactive)
COc1cc(F)c(/C=C/c2cc(/C=C/c3cc(OC)c(OC)cc3F)n(-c3cc(F)cc(F)c3)n2)cc1OC | 54.9% (inactive)
[Cu+].[NH-][C@H]1C[N-]C(=O)[C@H]([C@H]2CCN=C(N)N2)[N-]C(=O)/C(=C\NC(N)=O)[N-]C(=O)[C@H](CNC(=O)C[C@@H](N)CCCN)[N-]C(=O)[C@H](CO)[N-]C1=O | 101% (inactive)
COc1cc(N=Nc2ccc(O)c3ncccc23)c2ncccc2c1 | 37.3% (inactive)
O=S(=O)(O)c1ccc(N=Nc2ccc(N=Nc3cccc4ccccc34)c(S(=O)(=O)O)c2)cc1 | 80.3% (inactive)
COc1ccc(-c2cc(-c3cccnc3)nc3sc4c(Cl)nnnc4c23)cc1OC | 77.9% (inactive)
C=C1C(=O)O[C@@H]2[C@H]3[C@H](COC(C)=O)[C@@H](OC(C)=O)C[C@H]3C(=C)[C@@H](O)C[C@@H]12 | 99% (inactive)
CCCn1nc(C(=O)N2CCCCC2)c2c1CCC(N1CCC(c3ccncc3)CC1)C2 (stereo not given) | 118% (inactive)
CN1CCN(c2ccc(/C=C/C(=O)c3ccc(O)cc3)cc2)CC1 | 94.8% (inactive)
CCN(c1cc(-c2ccc(CN3CCC(/C=C/S(=O)(=O)c4ccccc4)CC3)cc2)cc(C(=O)NCc2c(C)cc(C)[nH]c2=O)c1C)C1CCOCC1 | 67.3% (inactive)
Cc1ccc(-c2nc3nc(-c4ccc(Cl)cc4)nc(N4CCCNCC4)c3o2)cc1 | -75.7% (active)
